In the library only some 19% were active in any assay of this set; here they are far more common.
KB-V1 MDR tox: kills drug-selected multidrug resistant KB-V1 cells | KB-V1 MDR cells viability, CellTiter-Glo, 72 h | Potency, µM (titrated, usually from 46.1 µM), usual class: cytotoxic | 400,000 tested, 3.4% active | AID 1347076; further: nearly all actives have a fitted effect of over 60% in size
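Potencies derive from concentration-effect curves fitted to normalized luminescence (CellTiter-Glo) of KB-V1 cells treated for 72 h at 37 degrees C in phenol-red-free DMEM containing 10% FBS.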
TDP1 cell noCPT: qHTS for Inhibitors of human tyrosyl-DNA phosphodiesterase 1 (TDP1): qHTS in cells in absence of CPT. AID 686978, 2013. 420,000 tested, 15% active. Potency, µM (doses to about 46.2 µM), without a hit: at the top dose activity change, negative = growth inhibition, hits mostly inhibitors. DT40 Tdp1-/- hTDP1 cells, no CPT, ATP luminescence, 48 h; further: nearly all actives have a fitted effect of over 55% in size
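Compound effects on proliferation are scored in DT40 Tdp1-/-;hTDP1 cells in the absence of CPT. ATP levels (CellTiter-Glo luminescence) are recorded after a ≥48 hr, 37 °C incubation.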
HT1080-NT tox: kills 2HG-producing HT-1080-NT fibrosarcoma cells; HT-1080-NT fibrosarcoma viability, CellTiter-Glo ATP luminescence, 48 h; Potency, µM (series often up to 46.1 µM), inactives show at the top dose activity, negative = less viability, hits mostly cytotoxic; 360,000 tested, 1.6% active; AID 686970;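 further: NT is the 2HG producing partner of a matched IDH1 knockdown line; 0% = DMSO-treated cells and -100% = media-only wells without cells; nearly all actives have a fitted effect of over 55% in size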
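Toxicity toward the 2HG-producing NT line was scored as %Activity, normalised to DMSO and no-cell wells, from CellTiter-Glo luminescence after 48 hours' treatment.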
HT1080 IDH1KD tx: toxicity to HT-1080 IDH1 knockdown cells (counter line); HT-1080 IDH1 knockdown viability, ATP luminescence, 48 h; Potency, µM (highest dose often 46.1 µM), inactives show at the top dose activity, negative = toxicity, actives largely listed as cytotoxic; 360,000 tested, 2% active; AID 686971;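 further: 0% = DMSO wells and -100% = cell-free medium wells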
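Cytotoxicity counter-line: IDH1KD HT-1080, 48 h, CellTiter-Glo. Curves classed by r2, magnitude and activity.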
KB-3-1 tox: KB-3-1 parental cell cytotoxicity; KB-3-1 viability, CellTiter-Glo ATP luminescence, 72 h; Potency, µM (series often up to 46.1 µM), actives largely listed as cytotoxic; 400,000 tested, 1.4% active; AID 1347075; further: nearly all actives have a fitted effect of over 60% in size
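Luminescent ATP read-out (CellTiter-Glo) measures survival of drug-naive KB-3-1 cells after 72 h compound exposure at 37 °C. Titration series was screened from lowest to highest concentration, with DMSO vehicle plates as background controls.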
TDP1 cell CPT: growth inhibition of DT40 Tdp1-/-;hTDP1 cells with camptothecin (screen for TDP1 inhibitors); chicken DT40 Tdp1-/-;hTDP1 cells + 20 nM CPT, ATP luminescence, 48 h; 420,000 tested, 12% active; Potency, µM (titrated, usually from 46.2 µM), for inactives: top-dose activity change, negative = growth inhibition, most hits filed as inhibitors; further: nearly all actives have a fitted effect of over 55% in size
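Chicken DT40 Tdp1-/- cells complemented with human TDP1, 400 cells/well, exposed to compounds plus 20 nM camptothecin for at least 48 h at 37 C; viability read as ATP content by CellTiter-Glo luminescence.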
Starred values were filed as active, the others as inactive; i = inactive; ? = inconclusive; nt = no result given. The call rests on the fitted dose curve; in most records, active means well fitted curve in the direction sought with a large enough effect; inconclusive means small, poorly fitted or top-dose-only effect, or another doubt; inactive means no such curve, though single readings can be large; an effect the other way counts as inactive or inconclusive. Unless noted, on the % scale 0 is the no-effect control and ±100 the full control effect; potency means the concentration at half of the fitted maximal effect.

SMILES	KB-V1 MDR tox	TDP1 cell noCPT	HT1080-NT tox	HT1080 IDH1KD tx	KB-3-1 tox	TDP1 cell CPT
COc1ccc(NC(=O)CCn2c(-c3ccc(F)cc3)cc(C(C)=O)c2C)c(OC)c1	i	?	nt	nt	i	?
COc1ccc(S(=O)(=O)N2CCCC(C(=O)NCc3ccccn3)C2)cc1Cl (configuration not stated)	i	-14.7%	12.1%	12.9%	i	?
CC(=O)N1c2ccc(S(=O)(=O)NCC3CCC(C(=O)Nc4cccc(C)c4)CC3)cc2CC1C (configuration not stated)	nt	14.6µM*	nt	nt	nt	16.4µM*
N#C/C(=C\N1CCN(Cc2ccc3c(c2)OCO3)CC1)c1nc2ccccc2s1	20.6µM*	?	?	?	?	?
CC(=O)OCC(C)n1[nH]c2ccccc2c1=O (configuration not stated)	i	5.1%	25.2%	1.8%	i	10.5%
OC(C[n+]1ccccc1)c1ccccc1 (configuration not stated)	i	13.5%	-11.3%	0.1%	i	-13.0%
COc1ccc(S(=O)(=O)N2CCOCC2)cc1NC(=O)c1ccccc1-c1ccc(C(F)(F)F)cc1	i	?	-0.7%	0.3%	i	?
O=C(NNc1ccc([N+](=O)[O-])cc1[N+](=O)[O-])C1C2CCCCC21 (configuration not stated)	?	?	-3.5%	-9.0%	i	-9.2%
Cc1nc(N)sc1-c1csc(Nc2cccc(O)c2)n1	i	?	-11.9%	-19.4%	i	?
COC(=O)c1sc2cccc(F)c2c1S(=O)(=O)N1CCN(c2cccc(OC)c2)CC1	i	?	nt	nt	i	?
COc1ccc(CCn2c3c(c(=O)[nH]c2=S)CN(Cc2ccccc2)CN3)cc1OC	nt	-21.0%	-1.1%	-15.1%	nt	?
Cc1ccc(SC(C)C(=O)Nc2ccc(S(=O)(=O)N3CCOCC3)cc2)cc1 (configuration not stated)	11.6µM*	16.4µM*	11.9%	6.6%	i	?
O=C(Nc1ccc(Cl)c(Cl)c1)C1CCN(C(=O)c2ccco2)CC1	?	14.6µM*	-4.7%	-29.7%	?	16.4µM*
CCCCn1c(/C=C/c2ccco2)nc2ccccc21	i	?	16.4%	11.5%	i	18.4µM*
CC(C)(C)SCCNC(=O)CN(c1ccccc1)S(=O)(=O)c1ccc(F)cc1	i	-17.3%	-3.4%	17.6%	i	0.6%
COCc1c(C(=O)Nc2ccc(C)c(S(=O)(=O)N3CCOCC3)c2)oc2ccccc12	4.61µM*	?	6.4%	-1.8%	?	?
CSc1ccc(CCNC(=O)CCc2c(C)nc3c(-c4ccccc4)c(C)nn3c2C)cc1	i	20.6µM*	nt	nt	i	?
CCN(C(=O)c1ccc2c(c1)N(Cc1cccc(Cl)c1)C(=O)c1ccccc1S2=O)c1ccccc1 (configuration not stated)	i	16.4µM*	nt	nt	?	?
Cc1c([N+](=O)[O-])cc(N2C(=O)C=CC2=O)cc1[N+](=O)[O-]	i	1.64µM*	-2.8%	12.9%	i	0.731µM*
CC(=O)Oc1ccc(Cl)cc1/C=C/c1ccc2ccccc2n1	?	29.1µM*	?	?	?	?
COc1ccc(-c2c3c(=O)n(C)c(=O)n(C)c3c3n2-c2ccccc2NC3c2ccco2)cc1 (configuration not stated)	i	?	nt	nt	i	14.6µM*
COc1ccccc1C(CNC(=O)CNC(=O)c1ccc(Cl)c(Cl)c1)N1CCCC1 (configuration not stated)	i	16.4µM*	-8.1%	0.8%	i	-10.4%
Cc1ccc(Cl)cc1N1CCN(CCCNC(=O)c2nnc(Cc3cccc(Cl)c3)o2)CC1	nt	10.3µM*	nt	nt	nt	20.6µM*
CCOc1ccc(Br)cc1C(=S)N1CCCC1	i	-22.0%	12.2%	2.5%	i	-34.6%
CN(C)c1ncc2nc(-c3cccs3)c(=O)n(-c3ccccc3)c2n1	nt	23.9%	nt	nt	nt	-0.4%
SMILES	KB-V1 MDR tox	TDP1 cell noCPT	HT1080-NT tox	HT1080 IDH1KD tx	KB-3-1 tox	TDP1 cell CPT
CC(=O)c1cccc(NC(=O)c2ccc(CN3CCc4ccccc4C3)cc2)c1	i	-20.3%	-24.9%	-11.4%	i	-27.3%
CN1CCN(c2ccc(-c3nc(-c4ccccc4)no3)cc2[N+](=O)[O-])CC1	i	14.6µM*	nt	nt	i	?
CC(=O)OCCSc1c(-c2ccccc2)c2cc(Cl)ccc2[nH]c1=O	23.1µM*	?	-0.6%	-2.4%	i	-26.9%
COc1ccc(N(C)S(=O)(=O)c2cccc(C(=O)NCc3ccc(C)cc3)c2)cc1	6.51µM*	?	-10.3%	-11.2%	i	?
CCc1cccc(NC(=O)CN(C)S(=O)(=O)c2ccc3c(c2)n(C)c(=O)c(=O)n3C)c1	i	-23.1%	nt	nt	i	-25.7%
Cc1ccc(Nc2c(-c3ccsc3)nc3cccc(C)n23)cc1	i	?	-27.9%	-22.7%	?	16.4µM*
CCOc1ccc(C(=O)CSc2nc3cc(C(=O)NC4CCCC4)ccc3c(=O)n2CC2CCCO2)cc1 (configuration not stated)	i	0.6%	nt	nt	i	0.0%
CCN(CC)CC(O)Cn1c2ccccc2c2ccccc21 (configuration not stated)	i	?	-21.7%	-16.9%	i	-3.7%
CC(=O)Nc1ccc(-c2ccnc3c2CC(C)(C(=O)NCCc2ccccc2)O3)cc1 (configuration not stated)	i	-15.6%	-5.0%	-19.1%	25.9µM*	?
CCC(=O)N1CCN(c2ccc(NC(=O)c3cc4ccccc4o3)cc2)CC1	?	18.4µM*	-0.1%	4.9%	?	?
CCOC(=O)CNS(=O)(=O)c1cc(-c2n[nH]c(=O)c3ccccc23)ccc1C	i	-15.0%	0.8%	-2.1%	i	?
COc1ccc(OC)c(N=c2oc3cc(O)ccc3cc2C(N)=O)c1	?	?	-12.6%	-10.1%	?	14.6µM*
COc1cc(CCC(=O)NNC(=O)c2ccc(Cl)cc2)cc(OC)c1OC	i	-0.2%	7.6%	9.6%	i	6.7%

Assay outcomes (PubChem BioAssay)
